Bioassay records (PubChem)
TDP1 cell noCPT: qHTS for Inhibitors of human tyrosyl-DNA phosphodiesterase 1 (TDP1): qHTS in cells in absence of CPT; DT40 Tdp1-/- hTDP1 cells, no CPT, ATP luminescence, 48 h; Potency, µM (top dose mostly 46.2 µM), inactives show at the top dose activity change, negative = growth inhibition, most hits filed as inhibitors; actives 15% (n = 420,000); further: nearly all actives have a fitted effect of over 55% in size
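No-CPT arm: Tdp1-/-;hTDP1 DT40 cells (400/well) plus compounds, incubated ≥48 hr at 37 °C. Readout CellTiter-Glo luminescence.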
RORgamma inh: inhibitors of mouse ROR gamma transcriptional activity | P51450 | Drosophila S2 Gal4-RORgamma UAS-luciferase reporter, 20 h | Potency, µM (highest dose often 53.6 µM), for the others: at the highest dose activity change, negative = inhibition, usual class: inhibitors | actives 5.4% (n = 310,000) | AID 2551; further: nearly all actives have a fitted effect of over 60% in size
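Schneider cells (Drosophila), stable Gal4 DBD–ROR gamma + UAS-luc; 1 hr cmpd preincubation; Cu2+ induction 700 uM final; 20 hr ambient; luminescence.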
Gal4-VP16 FLuc: counter-screen for ROR gamma inhibitors: Gal4-VP16 reporter | actives 3.5% (n = 310,000) | Drosophila S2 Gal4-VP16 UAS-luciferase, luminescence, 20 h | Potency, µM (titrated, usually from 53.6 µM), inactives show at the highest dose activity, negative = inhibition, usual class: inhibitors;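 further: Gal4-VP16 expression switched on by copper sulfate through the metallothionein promoter; nearly all actives have a fitted effect of over 50% in size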
TDP1 inh: inhibitors of human tyrosyl-DNA phosphodiesterase TDP1; recombinant TDP1, AlphaScreen DNA substrate cleavage; Potency, µM (top dose mostly 130 µM), for inactives: at the highest dose activity change, negative = inhibition, actives largely listed as inhibitors; actives 0.28% (n = 350,000); further: nearly all actives have a fitted effect of over 40% in size
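Recombinant human Tdp1 (E. coli-expressed, 1 nM final) preincubated with compounds 15 min at room temperature, then 5'-biotin/3'-phosphotyrosine-FITC DNA substrate (15 nM final) added for 5 min. AlphaScreen beads (10 ug/ml final) added 10 min; cleavage lowers signal.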
TDP1 cell CPT: growth inhibition of DT40 Tdp1-/-;hTDP1 cells with camptothecin (screen for TDP1 inhibitors) | AID 686979 | Potency, µM (doses to about 46.2 µM), for inactives: at the highest dose activity change, negative = growth inhibition, most hits filed as inhibitors | actives 12% (n = 420,000) | chicken DT40 Tdp1-/-;hTDP1 cells + 20 nM CPT, ATP luminescence, 48 h; further: nearly all actives have a fitted effect of over 55% in size
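Cell growth measured by CellTiter-Glo luminescence after a minimum 48 h, 37 C compound exposure with 20 nM CPT in Tdp1-knockout DT40 cells stably expressing hTDP1, seeded 400/well; qHTS titration format.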
The depositor's hits bear a star; ? = inconclusive; · = no result given; [ ] = remark or other dose. This is a sample that favours compounds with a hit; in the whole collection about 19% have one here. The call rests on the fitted dose curve; in most records, active means well fitted curve in the direction sought with a large enough effect; inconclusive means small, poorly fitted or top-dose-only effect, or another doubt; inactive means no such curve, though single readings can be large; an effect the other way counts as inactive or inconclusive. On the % scale 0 is the no-effect control and ±100 the full control effect; potency means the concentration at half of the fitted maximal effect.

SMILES	TDP1 cell noCPT	RORgamma inh	Gal4-VP16 FLuc	TDP1 inh	TDP1 cell CPT
Cc1ccccc1-n1cc(-c2ccc(Br)cc2)nc1SCC(N)=O	?	18%	1%	6%	?
Cc1cccc(NC(=O)c2ccc3nc(CCc4ccccc4)oc3c2)c1C	?	·	·	-4%	18µM*
Cc1ccc(S(=O)(=O)c2c(C)c(C)c(C)[nH]c2=O)cc1	13%	-9%	-10%	·	-26%
CCn1c(C2CCN(S(=O)(=O)c3ccc(OC)cc3)CC2)n[nH]c1=S	?	-22%	12%	1%	-9%
Cc1ccc(NCC(=O)N/N=C/c2cc(O)ccc2[N+](=O)[O-])cc1	1%	9%	-1%	-1%	1%
COc1ccc2nc(/C=N/NC(=O)[C@H](C)NC(=O)OC(C)(C)C)ccc2c1	·	45%	5%	3%	·
O=C(CNC(=O)c1ccc(F)cc1)N/N=C/c1cn[nH]c1-c1ccccc1	-22%	16%	0%	8%	4%
S=C1NCN(Cc2ccco2)CN1c1cccc2ccccc12	-20%	5µM*	?	5%	7%
COc1ccc(Cn2c(=O)c3oc4ccccc4c3n(Cc3ccc(Cl)cc3)c2=O)cc1	0%	·	·	0%	0%
O=C(COC(=O)COc1ccc(Cl)cc1)NCCCc1ccccc1	?	·	·	-2%	-1%
COc1cc(C)c(NC(=O)COc2ccc3c(c2)OCO3)cc1C	?	-4%	12%	5%	-21%
COc1ccc(Cl)cc1Cn1c(C)c(C(=O)NCc2cccc(Cl)c2)sc1=O	?	·	·	·	15µM*
COc1ccc(NC(=O)C2CCOC(C)(C)C2)cc1 (stereo not drawn)	-2%	10%	5%	-2%	4%
COc1ccc(CCNC(=O)C2CC(c3ccccc3F)=NO2)cc1 (stereo not drawn)	-18%	0%	1%	1%	0%
CC(=O)c1ccc(N2CCN(C(=O)C3CCN(S(=O)(=O)c4ccc5c(c4)CC(C)N5C(C)=O)CC3)CC2)cc1 (stereo not drawn)	?	?	-19%	3%	18µM*
O=C(c1cccc([N+](=O)[O-])c1)N1CCN(c2ccc(Nc3ccccc3)nn2)CC1	21µM*	·	·	5%	?
COc1ccccc1OCCn1cc(C(=O)C(C)C)c2ccccc21	?	24%[1.91 µM]	0%	·	?
O=Cc1ccc(O)c2ncccc12	0.58µM*	1µM*	0.56µM*	7%	0.65µM*
C[N+](C)(C)c1ccc(/C=C/c2ccnc3ccccc23)cc1	0.63µM*	·	·	·	0.79µM*
Cc1cc(OCC(=O)N2CCC(C(N)=O)CC2)c2c(C)c(C)c(=O)oc2c1	-10%	-22%	-1%	·	-18%
Fc1ccc(Br)cc1C1C=C(c2ccc(Br)s2)Nc2ncnn21 (stereo not drawn)	0.65µM*	35µM*	3%[0.365 µM]	5%	0.92µM*
Cc1cccc(C(=O)Nc2nc(C)c(C(=O)Nc3ccc4c(c3)CCC4)s2)c1	?	?	?	12%	23µM*
COCCNc1nc(NCCCN(C)C)c2sccc2n1	-13%	·	·	·	-12%
COc1cccc(-c2onc3ccc(C4(C)OCCO4)cc23)c1	?	9%	-2%	6%	?
CC(C)C[C@@H](CN1CCC[C@@H]1CN1C(=S)NC[C@@H]1Cc1ccccc1)N1C[C@H](Cc2ccc(O)cc2)N(CC2CCCCCC2)C1=S	18µM*	·	·	·	13µM*
CC(C)c1ccc(OCC(=O)N2CCc3ccccc3C2)cc1	-15%	29%	-3%	·	-14%
CCN(CC)C(=O)Cn1ncc2c([nH]c3ccccc32)c1=O	-8%	·	·	1%	-12%
CS(=O)(=O)Nc1cccc(C(=O)CC2(O)C(=O)Nc3ccc(Br)cc32)c1 (stereo not drawn)	21µM*	5%	0%	2%	?
